# High-throughput results from PubChem BioAssay.
# This is a sample that favours compounds with a hit; in the whole collection about 11% have one here.
# PLK1 PBD inh: blocks phosphopeptide binding to human PLK1 polo-box domain; 2.8% of 360,000 active; Potency, µM, usual class: inhibitors; AID 720504; Plk1 PBD binding of FITC phosphopeptide, fluorescence polarization; also: series mostly up to about 57 µM; nearly all actives have a fitted effect of over 65% in size
# BAZ2B block: inhibitors of human BAZ2B bromodomain; Potency, µM (doses to about 114 µM), hits mostly inhibitors; AlphaScreen BAZ2B-H3K14Ac peptide displacement; 4.4% of 360,000 active; Q9UIF8; AID 504333; also: nearly all actives have a fitted effect of over 60% in size
# Target sequence (Q9UIF8 whole entry, looked up): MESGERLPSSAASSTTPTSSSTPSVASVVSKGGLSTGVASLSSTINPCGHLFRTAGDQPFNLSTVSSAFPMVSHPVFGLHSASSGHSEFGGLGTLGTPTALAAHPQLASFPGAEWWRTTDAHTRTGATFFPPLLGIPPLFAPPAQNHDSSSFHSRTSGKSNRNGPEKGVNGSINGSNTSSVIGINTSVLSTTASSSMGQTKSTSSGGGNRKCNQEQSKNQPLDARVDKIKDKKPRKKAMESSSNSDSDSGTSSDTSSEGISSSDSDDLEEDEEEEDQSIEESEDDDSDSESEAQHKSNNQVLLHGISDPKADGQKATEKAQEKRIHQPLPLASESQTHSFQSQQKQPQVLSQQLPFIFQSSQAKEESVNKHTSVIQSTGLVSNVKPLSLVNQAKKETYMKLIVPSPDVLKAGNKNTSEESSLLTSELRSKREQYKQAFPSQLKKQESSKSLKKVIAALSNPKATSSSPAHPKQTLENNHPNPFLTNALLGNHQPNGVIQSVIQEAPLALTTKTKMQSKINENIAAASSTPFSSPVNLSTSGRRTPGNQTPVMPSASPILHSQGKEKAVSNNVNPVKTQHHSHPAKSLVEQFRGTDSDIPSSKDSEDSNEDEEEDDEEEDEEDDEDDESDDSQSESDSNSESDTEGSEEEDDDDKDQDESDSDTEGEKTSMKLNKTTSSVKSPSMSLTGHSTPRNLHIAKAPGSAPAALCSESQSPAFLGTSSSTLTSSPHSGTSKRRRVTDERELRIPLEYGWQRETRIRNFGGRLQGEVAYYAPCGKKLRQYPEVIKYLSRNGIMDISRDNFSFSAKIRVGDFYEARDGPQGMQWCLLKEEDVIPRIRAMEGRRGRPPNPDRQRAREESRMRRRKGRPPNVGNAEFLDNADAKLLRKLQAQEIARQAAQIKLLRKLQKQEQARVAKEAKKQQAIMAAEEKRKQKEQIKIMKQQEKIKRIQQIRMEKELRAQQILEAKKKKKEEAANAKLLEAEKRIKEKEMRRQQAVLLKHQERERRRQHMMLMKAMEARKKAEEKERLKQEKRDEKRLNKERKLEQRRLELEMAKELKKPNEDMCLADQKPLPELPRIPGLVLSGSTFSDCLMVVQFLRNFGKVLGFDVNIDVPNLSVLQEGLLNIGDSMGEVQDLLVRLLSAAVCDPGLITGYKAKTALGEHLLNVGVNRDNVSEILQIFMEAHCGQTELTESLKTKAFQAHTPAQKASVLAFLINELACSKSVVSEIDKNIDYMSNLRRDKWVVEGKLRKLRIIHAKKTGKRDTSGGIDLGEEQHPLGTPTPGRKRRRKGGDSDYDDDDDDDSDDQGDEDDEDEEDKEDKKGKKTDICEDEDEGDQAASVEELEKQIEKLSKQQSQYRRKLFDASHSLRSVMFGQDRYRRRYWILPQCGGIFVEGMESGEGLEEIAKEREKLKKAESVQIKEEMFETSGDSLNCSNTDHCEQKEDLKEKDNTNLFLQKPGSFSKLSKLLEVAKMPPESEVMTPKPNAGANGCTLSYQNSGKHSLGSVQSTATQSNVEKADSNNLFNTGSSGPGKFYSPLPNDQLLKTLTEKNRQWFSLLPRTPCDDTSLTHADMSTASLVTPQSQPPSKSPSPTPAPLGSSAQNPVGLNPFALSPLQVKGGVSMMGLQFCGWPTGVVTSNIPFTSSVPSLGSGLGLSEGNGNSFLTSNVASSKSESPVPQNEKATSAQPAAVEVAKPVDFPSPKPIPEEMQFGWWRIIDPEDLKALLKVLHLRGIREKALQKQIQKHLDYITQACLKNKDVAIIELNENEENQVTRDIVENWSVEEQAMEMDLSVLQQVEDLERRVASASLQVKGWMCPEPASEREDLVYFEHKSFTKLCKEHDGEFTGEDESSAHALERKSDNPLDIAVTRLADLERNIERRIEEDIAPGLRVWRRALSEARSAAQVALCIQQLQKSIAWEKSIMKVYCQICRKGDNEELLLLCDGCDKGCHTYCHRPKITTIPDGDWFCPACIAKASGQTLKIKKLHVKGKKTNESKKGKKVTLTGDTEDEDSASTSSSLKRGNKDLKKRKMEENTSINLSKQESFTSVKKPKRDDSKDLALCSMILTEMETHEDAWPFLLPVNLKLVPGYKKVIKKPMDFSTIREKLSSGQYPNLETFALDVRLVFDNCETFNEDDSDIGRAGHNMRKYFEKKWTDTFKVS
#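 AlphaScreen luminescence quantifies BAZ2B engagement of H3K14Ac peptide; the protein and biotinylated peptide are both at 50 nM final, buffer PBS pH 7.4 with 0.01% Tween-20, all steps at room temperature.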
# JMJD2A Tudor: inhibitors of human JMJD2A Tudor domain. AlphaScreen JMJD2A-Tudor / H3K4me3 peptide binding. Potency, µM (titrated, usually from 114 µM), most hits filed as inhibitors. 4.4% of 390,000 active. O75164. AID 504339; also: nearly all actives have a fitted effect of over 50% in size
# HP1b binding inh: inhibitors of HP1-beta chromodomain binding to methylated histone tails; AlphaScreen HP1-beta / biotin-H3K9me3 peptide binding; Potency, µM (top dose mostly 114 µM), most hits filed as inhibitors; 0.56% of 390,000 active; also: nearly all actives have a fitted effect of over 70% in size
#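 Compound inhibition of the preformed complex between 50 nM HP1-beta and 50 nM biotinylated H3K9me3 peptide was read by AlphaScreen. Buffer was PBS pH 7.4 with 0.01% Tween-20. Incubations ran 30 min at room temperature, with 10 ug/mL donor/acceptor beads.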
# VDR inhibitor: blocks the human vitamin D receptor. P11473. VDR-SRC2-3 peptide fluorescence polarization, 2 h. Potency, µM, usual class: inhibitors. 0.93% of 400,000 active
#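 Inhibition of the VDR/SRC2-3 peptide interaction is quantified by fluorescence polarization. Compounds (23 nl, pintool) incubate with the reagents for 2 hours at ambient room temperature.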
# G9a block: G9a (human) methyltransferase inhibition | Q96KQ7 | G9a H3K9 monomethylation, AlphaScreen, 2 h | Potency, µM (titrated, usually from 102 µM), hits mostly inhibitors | 8.8% of 350,000 active | AID 504332; also: nearly all actives have a fitted effect of over 75% in size
#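 Enzyme 20 nM + cpd, 15 min RT; add b-H3K9 pep 500 nM / SAM 20 uM; 2 h RT; anti-H3K9me1 Ab 0.5 ug/mL + SA donor / anti-rabbit acceptor beads 20 ug/mL each, 10 min; AlphaScreen read.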
# A number is an active result; n = inactive; u = inconclusive; x = no result given; ! = a repeat was not active; [ ] = dose if it differs, or a comment. Calls follow the shape of the dose curve; as a rule, active = well fitted curve in the direction sought with a large enough effect; inconclusive = small, poorly fitted or top-dose-only effect, or another doubt; inactive = no such curve, though single readings can be large; an effect the other way counts as inactive or inconclusive.
SMILES,PLK1 PBD inh,BAZ2B block,JMJD2A Tudor,HP1b binding inh,VDR inhibitor,G9a block
COc1cc2oc(=O)cc(-c3ccc(-c4ccc(NC(C)=O)cc4)cc3)c2c(OC)c1OC,x,x,x,x,u,n
CCOC(=O)c1cccc(-n2nnc3c(sc4nc(C)c(Br)c(C)c43)c2=O)c1,x,n,u,n,n,n
CC[C@](N)(CCC(=O)O)C(=O)O,x,x,x,x,n,n
O=C(CSc1nnc(-c2cccnc2)n1-c1ccc(F)cc1)NCc1ccc2c(c1)OCO2,12µM,n,n[11.4 µM],n,n,n
COc1cccc(C2/C(=C(/O)c3ccccc3)C(=O)C(=O)N2Cc2ccco2)c1 (stereo not given),n,n,n,n,n,56µM
COc1ccccc1C(=O)CN1C(=O)NC2(CCc3ccccc32)C1=O (stereo not given),n,n,n,n,n,50.1µM
C1=C(CCNc2nnnn2-c2ccccc2)CCCC1,21µM,n,50µM,n,u,n
Cc1nc2ccccc2oc1=O,x,x,x,x,n,x
Fc1ccc(Nc2ccnc(-c3ccc4c(c3)OCO4)n2)cc1,x,x,x,x,39.8µM,n[0.501 µM]
O=c1[nH]cnc2nc(-c3ccccc3)c(-c3ccccc3)nc12,n,n,n,n,n,n
COc1ccccc1/C=C/C=N/n1c(-c2n[nH]c3c2CCC3)n[nH]c1=S,u,n,35µM,u,n,1.4µM
Nc1[nH]c(=O)[nH]c(=O)c1N=Cc1ccccc1,u,x,n,n,70.8µM,x
CN(C)c1ccc(CNC(=O)C2(C)Cc3c(-c4cccc(C(F)(F)F)c4)ccnc3O2)cc1 (stereo not given),n,x,x,x,x,x
CCOc1ccc(NC(=O)CN2C(=O)C(c3ccccc3)=NC23CCCCCC3)cc1,x,n,n,n,n,n
CCNc1nc(-c2ccc(OC(F)F)cc2)c(C)s1,n,n,n,n,n,40µM
Cc1cccc(CNC(=O)c2ccc3oc(=O)n(Cc4ccccc4)c3c2)c1,x,n,n,n,n,n[12.7 µM]
CCOC(=O)C1CCN(C(=O)COC(=O)CSc2ccccc2C)CC1,n,x,n,n,n,x
Cc1nc2nc(-c3cccs3)[nH]c2cc1Br,n,x,n,n,n,x
Cn1c(N)c(C(=O)Nc2cccc(Cl)c2)c(=O)n(C)c1=O,n,n,n,n,n,n
COc1ccc(C2=NN(S(C)(=O)=O)C(c3cccs3)C2)cc1OC (stereo not given),n,n,n,n,n,n
O=C(OCC(=O)C12CC3CC(CC(C3)C1)C2)c1cccnc1Cl,n,n,n,n,n,n
Cc1cccc(C)c1NC(=O)CCSCCc1ccccn1,x,n,n,u,n,n
COc1cc(OC)c(CN2CCc3c([nH]c4ccccc34)C2)cc1Br,n,u,u,n,n,u
COc1ccc(OC)c(-c2nc(C(=O)NCCCN3CCOCC3)cc3c2[nH]c2ccccc23)c1,n,50.1µM,u,n,n,n[12.7 µM]
O=C(Cn1nc(-c2ccc(Cl)cc2)ccc1=O)NCCc1ccccc1,x,n,n,n,n,n
SMILES,PLK1 PBD inh,BAZ2B block,JMJD2A Tudor,HP1b binding inh,VDR inhibitor,G9a block
Cc1csc2nc(CNS(=O)(=O)c3ccc4c(c3)OCCO4)cn12,n,n,n,n,n,u
COc1ccc(S(=O)(=O)N2CCOC2CNC(=O)C(=O)NCc2ccccn2)cc1C (stereo not given),n,n,n,n,n,x
Cc1cccc(-c2nc(C#N)c(N3CCCCCC3)o2)c1,n,13µM,u,u,n,u
COc1ccccc1CNC(=O)Cc1csc(NC(=O)Nc2ccccc2OC)n1,n,n,u,n,n,n
CCCSc1nnc(-c2cnn(-c3ccccc3)c2-n2cccc2)n1C,n,n,n,n,n,13µM
COc1cccc(CC(NC(C)=O)C(=O)NC2CCN(C(=O)c3ccncc3)CC2)c1OC (stereo not given),n,n,n,n,n,n
COc1ccc(S(=O)(=O)Cc2ccc(C(=O)NC3CCCCC3)o2)cc1,n,n,n,n,n,n
CCOc1ccc(/C=N/NC(=O)c2ccccc2C)cc1CN1CC2CC(C1)c1cccc(=O)n1C2 (stereo not given),n,n,n,n,n,n[0.501 µM]
CC(Sc1nnc(-c2ccccc2F)n1C)C(=O)NC1CCCCC1 (stereo not given),n,n,n,n,n,n[12.7 µM]
CC(C)(C)c1ccc(CN2N=Nc3ccccc3S2(=O)=O)cc1,13µM,n,n,n,50µM,n[0.0925 µM]
CCCCCn1c(-c2ccco2)nc2nc3ccccc3nc21,n,n,n,n,n,n
Clc1ccc(OCCCN2CCc3ccccc3C2)c(Br)c1,n,n,n,n,n,n
COc1cc2c(cc1OC)CN(c1ccc(F)cc1[N+](=O)[O-])CC2,n,39.8µM,50.1µM,u,u,35.5µM
CC(=O)N(Cc1cc(=O)[nH]c2ccccc12)c1ccccc1C,n,n,u,n,n,25.1µM
CCCCCCCCCn1c2c(c(=N)c3c1CCC3)CCC2,n,n,u,n,n,u
c1ccc2c(c1)SCc1c-2[nH]c2ccccc12,x,x,x,x,10µM,x
CCOC(=O)C1=C(C)N(CC(C)C)C(=O)/C1=C\c1cccs1,n,11µM,u,u,n,x
Cn1cc([N+](=O)[O-])c(C(=O)N(Cc2ccccc2)Cc2ccccc2)n1,n,n,n,n,n,n
O=C(N/N=C/C=C\c1ccco1)c1cccnc1,n,n,n,n,u,28µM
Cc1ccc(/C=N/N2CCN(Cc3cccc4ccccc34)CC2)o1,n,50.1µM,50.1µM,u,n,44.7µM
CCOC(=O)c1cc(-c2ccc(C)cc2)n(CCC(=O)N2CCN(c3ccccn3)CC2)c1C,n,44.7µM,35.5µM,u,n,28.2µM
Cc1ccc2[nH]c3c(c2c1)CN(C(=O)CN1CCN(Cc2ccc4c(c2)OCO4)CC1)CC3,n,n,50µM,u,n,u
C=CCc1c(C)nc(C)nc1N/N=C/c1ccccc1O,n,50µM,u,n,n,n[12.7 µM]
COc1ccc(/C=C/C(=O)CC(O)(c2ccccc2)C(F)(F)F)cc1 (stereo not given),n,n,n,n,35µM,n
O=[N+]([O-])c1ccc(OCCO)nc1,n,n,n,n,n,n
O=C1C(=O)N(c2cccc(Cl)c2)C(c2ccccc2[N+](=O)[O-])/C1=C(\O)c1ccccc1 (stereo not given),u,79.4µM,u,n,n,28.2µM
O=C(CSCc1ccccn1)Nc1ccccc1,n,n,n[11.4 µM],n,n,n
CCCn1c(=O)c2ccccc2n2c(SCC(=O)c3ccccc3)nnc12,n,n,25µM,n,n,u
CCn1nc(C)cc1-c1n[nH]c(=S)n1N,n,u,8.9µM,u,n,2.8µM
CCOC(=O)c1nnsc1Nc1ccc(C)c(C)c1,n,n,n,n,n,7.1µM
